In all, about 320,000 compounds went through this assay and about 2,100 (0.66%) were called active. Another 53% or so got no clear call; they are omitted. This is one part of a sample in which actives are shown more often than they occur. The call rests on the fitted dose curve; in most records, active means well fitted inhibition curve with a large enough effect in the signal ratio, with a control signal flat (not every such curve was filed as active); inconclusive means small, poorly fitted or top-dose-only effect, or effect the other way, or a change in a side signal; inactive means flat fitted curve, though single readings scatter; the % refers to the signal ratio.

We go through 48 compounds from PubChem BioAssay AID2685 (National Center for Advancing Translational Sciences (NCATS), 2010).
Potency means the concentration at half of the fitted maximal effect.

This test in a line: qHTS Assay for Lipid Storage Modulators in Drosophila S3 Cells.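 On cell number change: cells counted by Cell Tracker Red CMTPX staining in the red channel.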 On lipid storage change, negative = inhibition: on the % scale 0 is the no-effect control and ±100 the full control effect. As to conditions: BODIPY lipid droplet fluorescence, 18-24 h, cells fed with added oleic acid; cell number change: measured here: cell count max response; series mostly up to 46.1 µM; lipid storage change, negative = inhibition: at the top concentration. In outline: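 Drosophila S3 cells got compounds at several concentrations plus oleic acid (400 uM solution). Laser-scanning cytometry with 488 nm excitation read lipid droplets at 500-530 nm and cells at 575-640 nm. Percent activity was relative to 20 uM Triacsin C.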
(Quantitative high-throughput screening tests each substance at several concentrations.)
Take `Cc1ccc(C(=O)Nc2ccc(C(=O)OCc3cc(=O)n4ccsc4n3)cc2)cc1`: the “lipid storage change, negative = inhibition” value is 6.49% (inactive) and the cell number change is 10.6%.
For the compound `COc1ccccc1C1C(C#N)=C(N)N(c2cccnc2)C2=C1C(=O)CC(C)(C)C2` (stereo not drawn), the “lipid storage change, negative = inhibition” value is -0.0654% (inactive) and the cell number change is -3.09%.
For the compound `Cn1c(SCC(=O)Nc2ccc(Cl)cc2F)nnc1-c1ccco1`, the Potency is 23.1 µM (active) and the cell number change was determined as 9.91%.
Turning to `CC1CCCC(C)N1C(=O)Cn1cc(/C=C2/C(=O)Nc3ccccc32)c2ccccc21` (stereo not drawn), the Potency was 23.1 µM (active) and the cell number change was -83.5%.
`CCc1noc(C)c1C(=O)OCC(=O)c1ccccc1OC`: the “lipid storage change, negative = inhibition” value was -18.6% (inactive) and the cell number change stood at -12.4%.
As for `CC1Sc2ccc(S(=O)(=O)NCCc3ccc(S(N)(=O)=O)cc3)cc2NC1=O` (stereo not drawn), the Potency was 2.59 µM (active) and the cell number change is -0.885%.
With `CC(C)Sc1nnc([C@@H]2CCCN2C(=O)OC(C)(C)C)o1`, the Potency is 32.6 µM (active) and the cell number change is -3.74%.
Regarding `COc1ccc(Cl)cc1S(=O)(=O)N(C)CC(=O)NCc1ccc2c(c1)OCO2`, the “lipid storage change, negative = inhibition” value was -3.57% (inactive) and the cell number change was determined as 13.5%.
For the compound `COCCCn1c(C(=O)N2CC(C)OC(C)C2)cc2c(=O)n3cccc(C)c3nc21` (stereo not drawn), the result was inactive and the cell number change is 0.298%.
On to `COC(=O)c1c(NC(=O)C2CC2)sc2c1CCN(C(C)=O)C2`, for which the call was inactive.
`COc1ccc(Cc2c(Cl)ncnc2Cl)cc1`: the Potency was 18.4 µM (active) and the cell number change is -13.7%.
`COC(=O)C1CSc2[nH]c(=O)sc2C1c1ccc(OC)c(OC)c1` (stereo not drawn): the “lipid storage change, negative = inhibition” value was -1.45% (inactive) and the cell number change turned out to be -7%.
Regarding `CC(C)[C@H](NC(=O)NCc1ccc(Cl)cc1)C(=O)O`, the outcome was inactive.
For the compound `Cc1ccc(NC(=O)c2sc3nc4c(c(-c5ccco5)c3c2N)CCC4)cc1`, the result was inactive and the cell number change amounted to -11.1%.
Turning to `C[N+]1(CCC(=O)c2ccccc2)CCCCC1`, the “lipid storage change, negative = inhibition” value is -1.35% (inactive) and the cell number change amounted to 3.5%.
With `Cc1cc([N+](=O)[O-])ccc1NCc1ccccc1[N+](=O)[O-]`, the “lipid storage change, negative = inhibition” value was 13.6% (inactive) and the cell number change came to 7.15%.
Consider `CCOC(=O)C1CCN(CC(O)COCc2ccc3c(c2)OCO3)CC1` (stereo not drawn), for which the “lipid storage change, negative = inhibition” value was 6.44% (inactive).
On to `COC(=O)CC(NC(=O)C1CC1)c1ccc2c(c1)OCO2` (stereo not drawn), for which the compound was classed as inactive.
Turning to `COC(=O)c1ccc(-c2noc(CN3C[C@H]4CC[C@H]3C4)n2)cc1`, the “lipid storage change, negative = inhibition” value is 10.7% (inactive) and the cell number change was -0.0392%.
As to `O=C(c1nc2ccccn2c1CNCCCn1ncc2ccccc21)N1CCOCC1`, the “lipid storage change, negative = inhibition” value is 7.24% (inactive) and the cell number change was 25.5%.
Turning to `COc1ccc(OCc2nnc(SCC(=O)NC3CC3)n2C)cc1`, the “lipid storage change, negative = inhibition” value is 16.1% (inactive) and the cell number change is 16.2%.
In the case of `O=C1N/C(=N/O)S/C1=C/c1cccnc1`, the “lipid storage change, negative = inhibition” value was -2.62% (inactive) and the cell number change was 16%.
For `CC(=O)c1ccc(S(=O)(=O)N2CCCc3ccccc32)cc1`, the “lipid storage change, negative = inhibition” value is 11.7% (inactive) and the cell number change was 13.2%.
For the compound `COc1cc(C(=O)Nc2ccccc2C(=O)NCc2cccnc2)cc(OC)c1OC`, the compound was called inactive and the cell number change was -22.9%.
Consider `NC(=O)C1=C[C@@H](C2CCCCC2)C[C@@H](OCCCCO)O1`, for which the “lipid storage change, negative = inhibition” value was 5.82% (inactive) and the cell number change is 1.59%.
Taken in the same sequence, the figures for `O=C(CCCn1c(SCc2cccc(F)c2)nc2ccccc2c1=O)NCC1CCCO1` (stereo not drawn) were -7.37% (inactive) and -0.301%.
As for `CCOc1ccc(CCNC(=O)c2ccc(OCc3c(C)noc3C)cc2)cc1OCC`, the Potency was 11.6 µM (active) and the cell number change was 14.1%.
As to `COc1ccc(N2CCN(C(=O)CSc3ccc(C)cc3)CC2)cc1`, the “lipid storage change, negative = inhibition” value is -0.457% (inactive) and the cell number change is 6.76%.
Turning to `NC(=O)NCCCC(=O)O`, the “lipid storage change, negative = inhibition” value was -6.78% (inactive) and the cell number change was -16.4%.
In the case of `CC(C)Oc1ccc(S(=O)(=O)N2CCOCC2)cc1NC(=O)C1CCCCC1`, the “lipid storage change, negative = inhibition” value was 14.6% (inactive) and the cell number change stood at 17%.
Turning to `Cc1ccc(C2C(C(=O)c3ccco3)=C(O)C(=O)N2c2ncccn2)cc1` (stereo not drawn), the “lipid storage change, negative = inhibition” value was 14.9% (inactive) and the cell number change was found to be 10.6%.
In the case of `N#Cc1ccc(/C=N/NC(=O)c2cc(-c3cccs3)nc3ccccc23)cc1`, the “lipid storage change, negative = inhibition” value is 21.4% (inactive) and the cell number change was 12.5%.
Taken in the same sequence, the figures for `CC1CCc2cc(F)ccc2N1C(=O)CSc1nnc2c(n1)[nH]c1ccc(F)cc12` (stereo not drawn) were -15.2% (inactive) and -17.4%.
As to `O=C(Nc1cccnc1)c1ccc([N+](=O)[O-])o1`, the result was inactive.
On to `O=C(COC(=O)c1ccc(NS(=O)(=O)c2ccc(F)c(F)c2)cc1)NCC1CCCO1` (stereo not drawn), for which the “lipid storage change, negative = inhibition” value was 9.43% (inactive) and the cell number change was 10.2%.
Taken in the same sequence, the figures for `COc1ccc(CCNC(=O)C2CC(c3ccccc3[N+](=O)[O-])=NO2)cc1` (stereo not drawn) were 5.21% (inactive) and 17.6%.
Consider `CSc1ccc(-c2nc(CSCC(=O)NCCCN3CCCC3=O)c(C)o2)cc1`, for which the Potency is 1.84 µM (active).
Take `CCn1cc(C(=O)OCC(=O)OC2CC(C)CCC2C(C)C)c(=O)c2ccc(C)nc21` (stereo not drawn): the compound was classed as inactive.
For `COc1ccccc1NS(=O)(=O)c1cc(NC(=O)CCNC(C)=O)ccc1C`, the “lipid storage change, negative = inhibition” value was 6.34% (inactive) and the cell number change came out at 9.21%.
With `COC(=O)CNC(=O)COc1ccccc1`, the Potency was 25.9 µM (active) and the cell number change is 0.31%.
In the case of `CC(C)C[C@H](NC(=O)c1nc[nH]c1C(=O)N(C)Cc1ccccc1)C(=O)OC(C)(C)C`, the “lipid storage change, negative = inhibition” value was -12.5% (inactive) and the cell number change is -15.1%.
On to `CCn1ncc(-c2csc(N)n2)c1C`, for which the “lipid storage change, negative = inhibition” value is 9.04% (inactive) and the cell number change amounted to 9.82%.
Consider `COc1ccc(CCNC(=O)COC(=O)c2sc(C)nc2C)cc1`, for which the “lipid storage change, negative = inhibition” value is -22.8% (inactive) and the cell number change was found to be 13.9%.
Regarding `COc1ccccc1CN1CC(C(=O)N(CCO)Cc2cccs2)CCC1=O` (stereo not drawn), the “lipid storage change, negative = inhibition” value is 8.22% (inactive) and the cell number change stood at 1.74%.
On to `CCCCc1c(O)nc(SCC(=O)c2ccccc2)n(-c2ccccc2OC)c1=O`, for which the “lipid storage change, negative = inhibition” value was 1.38% (inactive) and the cell number change is 11.3%.
As for `Cc1cccc(NC(=O)c2cc(Cl)ccc2[N+](=O)[O-])c1`, the “lipid storage change, negative = inhibition” value is 4.85% (inactive).
`CC(Oc1ccc(-c2nnco2)cc1)C(=O)N1CCOCC1` (stereo not drawn): the “lipid storage change, negative = inhibition” value is 2.05% (inactive) and the cell number change stood at 6.36%.
On to `COc1ccc(-c2ccc3ccccc3n2)cc1`, for which the “lipid storage change, negative = inhibition” value is -22% (inactive) and the cell number change was -4.92%.
